An excerpt weighted towards active compounds, which were near 0.9% of everything screened.
SRC3 TRFRET art – counter-screen for PPARgamma SRC-3 recruitment agonists: TR-FRET artefact. PPARgamma/SRC-3 format; stronger effect = higher value. TR-FRET ratio at 8 µM. hit rate 0.39% among 99,000
PPARg SRC-2 ag – PPARgamma-driven SRC-2 recruitment agonism. hit rate 0.34% among 200,000. AID 1032. P37231. PPARgamma LBD-SRC-2 recruitment, biochemical. activation, % at 8 µM; in the data active = activation above about 22%;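 also: 0% = vehicle and 100% = reference agonist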
Target sequence (P37231 whole entry, looked up, the tested form may be a part): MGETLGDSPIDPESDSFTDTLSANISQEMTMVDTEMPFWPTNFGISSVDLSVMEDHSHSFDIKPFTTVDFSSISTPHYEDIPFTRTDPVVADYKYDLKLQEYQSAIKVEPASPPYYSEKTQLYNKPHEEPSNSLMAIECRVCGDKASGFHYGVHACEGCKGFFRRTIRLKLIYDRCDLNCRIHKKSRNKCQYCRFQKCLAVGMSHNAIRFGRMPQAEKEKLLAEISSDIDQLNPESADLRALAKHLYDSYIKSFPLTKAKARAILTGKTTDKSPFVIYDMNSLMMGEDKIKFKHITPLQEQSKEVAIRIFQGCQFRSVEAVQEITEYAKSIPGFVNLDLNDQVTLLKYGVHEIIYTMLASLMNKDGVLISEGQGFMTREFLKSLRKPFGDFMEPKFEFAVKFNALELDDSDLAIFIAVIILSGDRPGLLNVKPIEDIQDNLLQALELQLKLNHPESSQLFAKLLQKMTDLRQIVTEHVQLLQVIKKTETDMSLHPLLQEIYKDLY
TR-FRET SRC-2 ct – counter-screen for PPARgamma SRC-2 recruitment agonists: TR-FRET artefact. stronger effect = higher value. TR-FRET ratio at 8 µM. hit rate 0.4% among 200,000
SRC1 TRFRET art – counter-screen for PPARgamma SRC-1 recruitment agonists: TR-FRET artefact | TR-FRET detection artefact counter-screen, emission ratio; stronger effect = higher value | TR-FRET ratio at 8 µM | hit rate 0.34% among 99,000 | AID 1051; in the data active = TR-FRET ratio above about 2300
PPARg SRC3 recr – promotes SRC-3 coactivator recruitment by human PPARgamma; P37231; biochemical PPARgamma/SRC-3 coactivator recruitment assay; activation, % at 8 µM; hit rate 0.26% among 200,000; AID 731; in the data active = activation above about 23%;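 also: 0% = DMSO and 100% = reference agonist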
PPARg SRC1 recr – promotes SRC-1 coactivator recruitment by human PPARgamma | P37231 | PPARgamma-SRC-1 coactivator recruitment biochemical assay | activation, % at 8 µM | hit rate 0.41% among 200,000 | AID 631; in the data active = activation above about 19%;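 also: 0% = DMSO and 100% = reference agonist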
Starred values were filed as active, the others as inactive; / = not tested or not shown. Rule as the data show it, unless noted: active = TR-FRET ratio above about 2000; inactive = the rest.

SMILES	SRC3 TRFRET art	PPARg SRC-2 ag	TR-FRET SRC-2 ct	SRC1 TRFRET art	PPARg SRC3 recr	PPARg SRC1 recr
CC1(C)Cc2c(C#N)c(SCC(=O)c3ccccc3)nc(N3CCOCC3)c2CO1	/	60*	3056*	/	-9	2
CCOc1ccc(N2CSC3=C(C#N)C(c4ccco4)CC(=O)N3C2)cc1 (configuration not stated)	/	25*	1814	/	17	6
CNC(=O)NC(=O)C(C)OC(=O)c1cc2c(s1)CCCCC2 (configuration not stated)	1493	9	1685	1969	7	7
N=C1C(c2nc3ccccc3[nH]2)=C(O)CN1NC(=O)COc1cccc(F)c1	1479	-1	1619	1746	2	-1
CN1CCc2c(sc3c2C(=O)NC(c2cccs2)N3)C1 (configuration not stated)	/	9	1555	/	0	6
CCOC(=O)Nc1ccccc1C(=O)Nc1cc(C)cc(C)c1	1456	4	1463	1754	6	-1
O=C(Nc1nc2c(cc3c4c(cccc42)CC3)s1)c1ccccc1Cl	2115*	11	1981*	2264	-4	2
CCN(CC)c1ccc(C=Nc2cc(C)ccc2C)c(O)c1	1646	8	1541	2287	3	21*
CCOCCCn1c(SCC(=O)NCc2ccc3c(c2)OCO3)nc2ccccc2c1=O	1553	-1	1620	1990	5	10
COCCn1cnnc1SCC(=O)Nc1sccc1C(N)=O	1449	-7	1370	1656	0	-3
N=c1c(C(=O)NCC2CCCO2)cc2c(=O)n3ccccc3nc2n1Cc1cccnc1 (configuration not stated)	1701	5	1820	1929	3	9
COc1ccc(C2C(C(=O)c3cccs3)=C(O)C(=O)N2c2nnc(C)s2)cc1OC (configuration not stated)	/	8	1679	/	9	13
COc1ccc(C2CC(c3ccc4ccccc4c3)=NN2C(=O)CSc2ncccn2)cc1 (configuration not stated)	2117*	9	1608	1782	-4	3
COC(=O)c1c(NC(NC(=O)c2ccccc2)(C(F)(F)F)C(F)(F)F)sc2c1CCN(C)C2	1622	8	1983*	2058	0	10
COc1ccc(NC2=NC(=S)N(c3ccccc3C)C23CCCCC3)cc1	/	2	1465	/	6	1
CC(=O)Nc1cc2c(cc1NC(=O)Cn1nnc(-c3ccc(C)o3)n1)OCCO2	1729	11	1731	2035	5	12
COc1ccc(C2=NN(C(=O)CSc3cn(C)c4ccccc34)C(c3ccc(OC)cc3)C2)cc1 (configuration not stated)	/	5	9469*	/	9	0
OC(C#CCN1CCCC1)(c1ccccc1)c1cccc(F)c1 (configuration not stated)	1768	26*	1613	1858	7	1
O=C(c1cc2sccc2n1Cc1ccccc1)N1CCN(c2nc3ccccc3s2)CC1	/	8	2570*	/	11	7
COc1cccc(-c2ccc(C#N)c(SCC(=O)NCc3ccco3)n2)c1	1969	6	1980*	2097	9	16
CCOC(=O)n1cc(-c2cnc(CNC(=O)C(C)(c3ccccc3)c3ccccc3)o2)c2ccccc21	1588	28*	1921	1619	-3	9
CCOc1ccccc1-c1nc(-c2ccc(NC(=O)Cc3ccccc3OC)cc2)no1	/	2	2140*	/	3	1
Cc1c(Cl)cccc1-n1c(SCC(=O)NCc2ccccc2Cl)nnc1-c1ccncc1	/	2	1596	/	-2	-1
COC(=O)C(CC(=O)c1ccc(Br)cc1)n1ccnc1 (configuration not stated)	/	3	1590	/	13	3
Cc1ccc(-c2nnc(OCc3cccnc3)c3ccccc23)cc1	1452	15	1613	1973	5	1
O=C(CSc1ncccc1-c1nc2ccccc2[nH]1)N1CCc2ccccc21	3407*	-8	2650*	2802*	2	5
CCO[C@H]1OC(C(=O)N2CCN(Cc3ccc4c(c3)OCO4)CC2)=C[C@@H](c2ccccc2)[C@@H]1CCCO	1624	1	1574	1658	0	4
C#CCOc1ccc(/C=N/NC(=O)c2cccnc2)cc1OCC	1544	8	1490	1865	1	7
C/C(=N\Nc1cc(Cl)nc(C)n1)c1ccc(C)cc1	/	-2	1573	/	6	2
Cc1nc2ccccn2c1C(=O)NC1CCCc2ccccc21 (configuration not stated)	1482	9	1593	1823	3	12

Screens (PubChem)
